Measurements from ChEMBL document CHEMBL4888484, “Replenishing the malaria drug discovery pipeline: Screening and hit evaluation of the MMV Hit Generation Library 1 (HGL1) against asexual blood stage Plasmodium falciparum ,using a nano luciferase reporter read-out” (2022).
Hit rate of the full screen: of about 150,000 compounds, about 540 (0.36%) showed an effect of 50% or more. Shown is part of a subset that was picked to be rich in strong results.

The compounds below were run on Plasmodium falciparum (assay: Primary screen in NF54 nanoGlo assay, in single point, at 2uM, 72h; a lower Z score goes with more inhibition). Conditions: timepoint 72 hour.
Type: functional, Erythrocyte

Row | Compound | % Inhibition | Z score
1 | CCc1cc(CN[C@@H](C)Cc2ccc(F)cc2)on1 | -5% | 0.53
2 | COc1ccc2c(c1)OC[C@@]1(C(=O)O)CN(CCC(F)(F)F)C[C@@H]21 | 3% | -0.33
3 | COc1ccc(NC(=O)CN2CC=C(c3cnn(C)c3)CC2)cc1Cl | -9% | 1.67
4 | COCCn1ccc(C(=O)N[C@H]2CCc3nc(C(C)C)nn3C2)n1 | 71% | -11.17
5 | CC(C)c1ncc(C(=O)N[C@H]2CN3CCC2CC3)cn1 | 2% | -0.19
6 | C=CCN(C)C[C@H]1CN2CC[C@H]1C[C@@H]2CNC(=O)Nc1ccc(OC(F)(F)F)cc1 | 57% | -4.08
7 | Cc1cc(C(=O)NC2CC(C)n3ccnc32)nn1C(C)C (stereo unspecified) | 62% | -7.62
8 | CN1CCC[C@@]2(CCN(c3ccncc3C3CC3)C2)C1 | 0% | 0.05
9 | Cc1cnc(N2C[C@H]3CN(C)C[C@H]3C2)c(Br)c1 | -1% | 0.19
10 | Clc1cccc2c(N3CC[C@]4(CCNC4)C3)ccnc12 | 23% | -3.12
11 | Cc1cc(C)n2ncc(CN3C[C@@H]4CC[C@H](C3)C(=O)N4)c2n1 | -11% | 1.38
12 | Cc1ccc(C)n1[C@@H](Cc1cnc[nH]1)C(=O)O | -1% | 0.15
13 | COCCn1ccc(C(=O)NC(C)(C)c2ccc(F)cc2Cl)n1 | 4% | -0.52
14 | CN1CC[C@]2(CCN(c3ccnc4ccsc34)C2)C1 | 98% | -10.65
15 | COc1cccc(CNC(=O)N2CC[C@@H]3CCN(C)C[C@@H]32)n1 | 88% | 0.42
16 | C[C@@H](Cc1ccccc1F)NCC1(CO)CCCC1 | -3% | 0.57
17 | COCCN1C[C@@H]2CC[C@H]1CN(C(=O)c1cc(C(C)C)on1)C2 | 4% | -0.35
18 | O=C(Cc1ccc(O)c(F)c1)N1C[C@H]2c3ccccc3OC[C@@]2(C(=O)O)C1 | -2% | 0.24
19 | CN(C)c1ccnc(N2C[C@@H](c3ccc4c(c3)OCO4)[C@@H]3[C@H]2C2CCN3CC2)n1 | -7% | 0.91
20 | CC1CCCC2CCCN(Cc3nc4c(cnn4C)c(=O)[nH]3)C12 (stereo unspecified) | -8% | 0.94
21 | Cc1cc(C(=O)NC2CC2)nn1[C@@H](C)C1CC1 | -5% | 0.91

Row | Compound | % Inhibition | Z score
22 | c1cc2c(c(-c3cnccn3)c1)CCNC2 | -4% | 0.84
23 | CN(C)c1ccc(CN2CCN(CCO)[C@@H]3CS(=O)(=O)C[C@@H]32)cn1 | -3% | 0.58
24 | O=C(c1cc(F)cc(F)c1)N1CCC2(CC1)N(c1ccccc1)C(=O)CS2(=O)=O | -15% | 2.33
25 | C=CCCC(CN1C[C@H]2CC=CC[C@H]2C1)Oc1ncccn1 (stereo partly specified) | -8% | 1.33
26 | CC(=O)N(C1CCN(Cc2ccccc2)CC1)C1(C(=O)Nc2ccc3[nH]ccc3c2)CCN(C)CC1 | 92% | -11.04
27 | CC(C)n1ccc(C(=O)NC2CC(C(=O)O)c3ccccc32)n1 (stereo unspecified) | -1% | 0.16
28 | COc1ccc(-c2csc(-n3cc(C4=CCN(CCO)CC4)cn3)n2)cc1 | 50% | -5.49
29 | CN1CC[C@@]2(CCCN(c3ccncc3F)C2)C1 | -8% | 0.76
30 | CCOc1ccccc1NC(=O)CN1CC=C(c2cnn(C)c2)CC1 | -1% | 0.1
31 | CCOc1ccccc1NC(=O)c1ccc2oc(=O)n(Cc3ccc(F)cc3)c2c1 | 2% | -0.31
32 | CC(C)(C)OC(=O)N1[C@@H]2CC[C@H]1[C@@H]1C[C@]1(C(=O)O)C2 | -10% | 1.06
33 | CCC(=O)Nc1ccc(C)c(NC(=O)C2(c3ccccc3)CCN(C)CC2)c1 | -9% | 1.09
34 | C=CCCC(CN1C[C@H]2CC=CC[C@H]2C1)Oc1ncc(F)cn1 (stereo partly specified) | 75% | -13.95
35 | C=CCCC(CN1C[C@H]2CC=CC[C@H]2C1)Oc1ccnc(C)n1 (stereo partly specified) | 3% | -0.6
36 | CN(Cc1ccccc1)C[C@H]1C[N@@]2CC[C@H]1C[C@@H]2CNC(=O)c1ccccc1 | 11% | -1.99
37 | Cc1ncsc1CN1C[C@@H]2CC[C@H]1CN(Cc1c(C)noc1C)C2 | -5% | 0.89
38 | Fc1cnc(N2C[C@@H](c3ccccc3)[C@@H]3[C@H]2C2CCN3CC2)nc1 | -13% | 2.17
39 | c1ccc2c(CN3CCCCCC3)c[nH]c2c1 | 5% | -0.53
40 | Cc1nc(CN2C[C@@H](CO)[C@H](c3ccc(Cl)cc3)C2)co1 | 4% | -0.83
41 | O=C(c1ccccc1)c1cc(Cl)ccc1NC(=O)[C@H]1CC(=O)N(c2ccc(F)cc2)C1 | 56% | -9.01
42 | Cc1ccc(CN2CCN(C(=O)Cc3cccnc3)[C@H]3CS(=O)(=O)C[C@H]32)o1 | 5% | -0.92

Row | Compound | % Inhibition | Z score
43 | Cc1ccc(CNc2ncnc3[nH]ncc23)c(-n2cc(Cl)cn2)n1 | 12% | -2.28
44 | CCc1cccc(N(C(=O)c2ccc(NC(C)=O)cc2)C2(C(=O)NCc3ccccc3)CCN(C(C)=O)CC2)c1 | 0% | 0
45 | c1cc2c(cc1CCN1CCCC1)CCO2 | -12% | 1.27
46 | c1ccc2c(c1)C[C@H](Cc1ccc3c(c1)CNCC3)CO2 | 3% | -0.36
47 | C[C@]1(c2ccccc2Cl)NC(=O)N(CC(=O)Nc2ccc(Cl)cc2C(=O)c2ccccc2)C1=O | -1% | 0.1
48 | O=C(CNc1ccc(Cl)c(F)c1)N1CCC2(CC1)OCCO2 | 28% | -3.19
49 | CCCc1cncnc1N1C[C@H]2CC[C@@H](C1)N(CCC)C2 | 7% | -1.29
50 | CCCCOc1ncccc1CNC(=O)C1CN2CCCC2CO1 (stereo unspecified) | -1% | 0.09
51 | O=c1ccc(-c2cncnc2)c2n1C[C@H]1C[C@@H]2CN(S(=O)(=O)c2ccccc2)C1 | -11% | 1.78
52 | Cc1ccc2c(c1)CCCN2C(=O)CN1CC=C(c2cnn(C)c2)CC1 | 55% | -3.45
53 | CC(C)(N)Cc1ccc(C(F)(F)F)cc1 | 1% | -0.09
54 | O=C(Cc1c[nH]c2ccccc12)N1CCN(Cc2nnn3c2CO[C@H](c2cccc(F)c2)C3)CC1 | -6% | 0.79
55 | O=C(NCc1ccccc1)N1Cc2ccccc2-n2cccc2[C@H]1c1ccccc1 | -9% | 1.11
56 | Cc1oncc1C(=O)N1C[C@H](c2cc(F)cc(F)c2)[C@@H]2[C@H]1C1CCN2CC1 | -4% | 0.74
57 | c1cc(N2CC[C@@]3(CCCNC3)C2)c2sccc2n1 | 98% | -16.03
58 | CN(C)C1(CNc2ccc(C#N)c(Cl)c2)CCOCC1 | -5% | 0.53
59 | CN(C(=O)CCC(F)(F)F)C1CC2CCC(C1)N2 (stereo unspecified) | -19% | 1.62
60 | Cc1nc[nH]c1CN1C[C@H]2CC[C@@H](C1)N(C(=O)Cc1ccncc1)C2 | -5% | 0.88
61 | CN1CCN(CC(=O)N2CCC3(CC2)OCCO3)c2ccc(Cl)cc21 | -13% | 2.46
62 | CCCS(=O)(=O)Nc1ccc(=O)n2c1[C@@H]1C[C@@H](CN(C(=O)Nc3ccc(F)cc3)C1)C2 | 27% | -3.06
63 | CC(Cc1ccccc1Br)NC(C)c1cccnc1 (stereo unspecified) | 2% | -0.27

Row | Compound | % Inhibition | Z score
64 | CCC(CC)c1cc([C@H]2CN3CC[C@H]2C[C@@H]3CO)nc(-c2ccncc2)n1 | 25% | -2.22
65 | COCCn1cc(C(=O)N[C@H]2C[C@@](CO)(c3ccccc3)C2)nn1 | 1% | -0.11
66 | N#Cc1ccc(N[C@H]2CCN(C3CCOCC3)C2=O)cc1C(F)(F)F | 1% | -0.05
67 | C#CCN(C)C[C@H]1C[N@@]2CC[C@H]1C[C@@H]2CNC(=O)c1ccccc1 | 33% | -3.75
68 | CN1CCC2CCN(C(=O)Nc3nccs3)C2C1 (stereo unspecified) | -8% | 0.77
69 | CCOc1ccc(NC(=O)CN2CC=C(c3cnn(C)c3)CC2)cc1 | -9% | 0.93
70 | O=C(COc1ccccc1)N1CCCCC[C@@H]1CN1CCCC1 | 1% | -0.2
71 | Cc1sc2ncnc(N3CCN4CCC[C@H]4C3)c2c1C | -5% | 0.64
72 | CCC(CC)c1cc([C@H]2CN3CC[C@H]2C[C@@H]3CNS(=O)(=O)Cc2ccccc2)nc(-c2ccncc2)n1 | 75% | -9.43
73 | O=S(=O)(NC12CCCC1CNC2)c1onc(C2CC2)c1Cl (stereo unspecified) | 94% | -8.97
74 | Cc1cc(Cl)cc2c(N3CC[C@@]4(O)CCNC[C@H]4C3)ccnc12 | 3% | -0.52
75 | O=C(c1ccccc1)c1cc(Cl)ccc1NC(=O)C1CCN(C(=O)c2ccco2)CC1 | 1% | -0.14
76 | CCCS(=O)(=O)NC[C@H]1C[C@@H]2CCN1C[C@@H]2c1cc(C(CC)CC)nc(-c2ccncc2)n1 | 35% | -3.34
77 | O=C(c1ccncc1F)N1C[C@H]2CC[C@@H](C1)N(CC1CC1)C2 | 2% | -0.29
78 | CC(NC[C@H](C)O)C(C)(C)c1ccc(F)cc1 (stereo partly specified) | -3% | 0.44
79 | CN1CCN2c3cccc(Cl)c3CC3(C(=O)NC(=O)N(c4ccc(F)cc4)C3=O)C2C1 (stereo unspecified) | 4% | -0.49
80 | Cn1nc(C(=O)N2CCC3(CC2)OCCO3)c2ccccc2c1=O | -14% | 2.25
81 | CC(C)CCC(=O)N1CCC2CCN(C)CC21 (stereo unspecified) | -3% | 0.4
82 | Fc1cc(CNCC(F)F)ccc1Cl | -7% | 0.98
83 | C[C@@H](Cc1ccc(F)cc1)NCC(C)(C)C(N)=O | -4% | 0.56
